This is an account of results in PubChem BioAssay AID463173 (ICCB-Longwood Screening Facility, Harvard Medical School, 2010).

Screen size: about 52,000 compounds; about 4,300 (8.3%) were called active. This excerpt belongs to a sample that is enriched for actives. Values without a mark were called inactive. Cut-off read from the data, not from the text of the source: active = survival mostly below about 52% (no sharp cut-off); inactive = mostly above about 56%.

The assay concerns DeltatarO mutant. Briefly: S. aureus survival, RN4220 and DeltatarO strains – OD600, teichoic acid synthesis inhibitors, primary screen (AID 463173). Conditions: S. aureus RN4220 wild type/DeltatarO growth, OD600, 18 h, stronger effect = lower value, screened at 18.75 µg/mL (by protocol).
Consider `COc1cc(C(=O)Nc2ccc(NC(=O)c3ccc(C(C)(C)C)cc3)cc2)cc(OC)c1OC`, for which the survival is 132%.
Turning to `Cc1ccc(Nc2c(-c3ccc(C)cc3)nc3cnccn23)cc1`, the survival is 35% (active).
Turning to `Cc1cccc(NC(=O)CN2C(=O)CSc3ccc(S(=O)(=O)N4CCCC4)cc32)c1C`, the survival is 92%.
With `CCn1c(C(=O)Nc2cc(C)cc(C)c2)cc2sc(Cl)cc21`, the survival was 109%.
On to `CCCCSCCCNC(=O)c1cn(CC)c2ccc(S(=O)(=O)N(C)C3CCCCC3)cc2c1=O`, for which the survival was 24% (active).
As for `CCOc1cc(C(Nc2cc(C)ccn2)c2ccc3cccnc3c2O)ccc1OC` (centres undefined), the survival is 146%.
As to `COc1ccc(S(=O)(=O)N(CC(=O)NCCc2ccccc2)c2ccc(Cl)cc2)cc1`, the survival was 83%.
The value for `Cc1ccc(CNC(=O)C2CCN(S(=O)(=O)c3cn(C)cn3)CC2)cc1` was 115%.
The value for `Cc1ccc(NC(=O)C(=O)NCC(c2cccnc2)N2CCN(c3ccccc3F)CC2)cc1Cl` (centres undefined) was 73%; that for `CCOc1ccc(-c2nn(-c3ccc(F)cc3)c3c2cnc2ccc(F)cc23)cc1` was 81%; that for `COC(=O)c1ccc(NC(=O)CSc2ccc(-c3sc(-c4ccccc4)nc3C)nn2)cc1` was 56% (active).
As to `Cc1nn(C)c2c1c(C(F)(F)F)cc(=O)n2CC(=O)NCCC(C)C`, the survival is 95%.
As to `COc1ccc(-c2c(C)nn3c(-c4ccccc4)cc(-c4ccccc4)nc23)cc1OC`, the survival was 96%.
For `CN(C(=O)CSc1nc2ccccc2n1Cc1cccc(C(F)(F)F)c1)c1ccccc1`, the survival was 66%.
For `COc1ccccc1C(=O)CC1(O)C(=O)N(CC(N)=O)c2ccccc21` (centres undefined) the value was 61%; for `CCCCNc1cc(NC2CCCCC2)c2c3c(onc13)-c1ccccc1C2=O`, 92%; for `CCOC(=O)c1cc(-c2ccccc2)n(CCC(=O)Nc2ccc(OC)c(Cl)c2)c1C`, 92%.
Consider `COc1ccc(/C=C(/C#N)c2nc(-c3ccc(-c4ccccc4)cc3)cs2)cc1`, for which the survival was 73%.
With `Cc1[nH]c2ccccc2c1C1N2CC3(C)CN1CC(C)(C2)C3=O` (centres undefined), the survival was 77%.
Take `CCc1nnc(NC(=O)c2c(O)c3ccccc3[nH]c2=O)s1`: the survival is 84%.
Take `Cc1ccc(CNC(=O)Cn2c(SCC(=O)Nc3ccc(F)cc3)nc3ccccc32)cc1`: the survival was 126%.
For the compound `O=C1CSC(=Nc2cccc(C(=O)O)c2)N1`, the survival was 82%.
Regarding `CCCSc1ncc(Cl)c(C(=O)Nc2ccc(S(=O)(=O)N3CCCCC3C)cc2)n1` (centres undefined), the survival is 51%.
The value for `COc1ccc(C)cc1Nc1cc(C)nc(C)n1` was 66%; that for `Cc1ccc(OC(=O)CSc2nnc(-c3ccco3)n2-c2ccccc2)cc1` was 52%.
For the compound `COc1cccc(N2CCN(C(=O)c3cc4c(=O)n(Cc5cccnc5)ccc4nc3C)CC2)c1`, the survival was 102%.
Consider `COc1cc(NC(=O)c2ccc(-n3cnc4cccnc43)cc2)cc(OC)c1`, for which the survival is 55%.
For `O=C(CCSCc1cnn(-c2ccccc2)c1-n1cccc1)NCc1ccccc1F`, the survival was 61%.
The value for `CCCCNc1ccc(-c2nc(-c3ccccn3)no2)cc1[N+](=O)[O-]` was 46% (active); that for `O=c1c(NCc2cccs2)nccn1-c1ccccc1` was 68%.
Turning to `CSc1ccc(CNC(=O)Cn2c(-c3cccs3)cc3cc(F)ccc32)cc1`, the survival was 101%.
For the compound `COc1ccccc1C(=O)Oc1c(Sc2ccccc2)c(C)nn1-c1ccccc1`, the survival was 62%.
For `O=C(CCC1N=C2c3ccccc3N=C(SCc3ccc(Cl)cc3)N2C1=O)NCc1cccs1` (centres undefined) the value was 47% (active).
Take `CC(=O)c1ccc(Nc2nc3ccccc3nc2-n2nc(C)cc2C)cc1`: the survival is 44% (active).
On to `O=C(CCc1nc(-c2ccccc2F)no1)Nc1cccc(C(F)(F)F)c1`, for which the survival was 81%.
In the case of `CCCSc1nc2sc3c(c2c(=O)n1Cc1ccccc1)CC(C)(CC)OC3` (centres undefined), the survival was 14% (active).
On to `CCc1c(C)nc2nncn2c1Nc1ccc(Cl)cc1`, for which the survival is 91%.
Regarding `CCn1c(SCC(N)=O)nc2ccccc21`, the survival was 79%.
Take `CCOc1ccccc1NC(=O)c1sc(-n2nc(C)c(CCC(C)C)c2C)nc1C`: the survival is 69%.
Consider `COc1ccc(CCNC(=O)C2COc3ccccc3O2)cc1` (centres undefined), for which the survival was 89%.
On to `CCCCn1cc(S(=O)(=O)c2ccc(C)c(C)c2)c(=O)c2cc(F)c(N3CCN(C)CC3)cc21`, for which the survival was 101%.
`Cc1ccc2oc(-c3ccc(C)c(NC(=O)/C=C/c4ccc(Cl)cc4)c3)nc2c1`: the survival was 90%.
For the compound `Cc1ccc(NC(=O)c2sc3ccccc3c2Cl)cc1`, the survival is 66%.
The value for `COC(=O)CSc1ccc2nnc(CCNS(=O)(=O)c3ccccc3)n2n1` was 118%; that for `Cc1cc(NC(=O)c2ccccc2Cl)ccc1NC(=O)c1ccccc1` was 77%.
Consider `Cc1cccc(NC(=O)Cn2c(=O)oc3cc(S(=O)(=O)NC4CCCC4)ccc32)c1`, for which the survival was 82%.
As to `COc1ccc(-n2nc3c(N4CCC(C(=O)NCc5ccccc5C)CC4)nnc(C)c3c2C)cc1`, the survival was 90%.
For `Cc1cccc(Nc2nc(-c3ccccc3)c3cc(C)ccc3n2)c1` the value was 3% (active); for `CCc1cc(=O)oc2c(C)c3c(cc12)CN(CCc1ccccc1)CO3`, 71%.
For `COc1ccc(OCC(=O)OCc2cc(=O)n3cc(C)sc3n2)cc1` the value was 6% (active).
As for `COc1ccc(Cn2c(SCc3ccc(C(=O)NCc4cccs4)cc3)nc3cccnc32)cc1`, the survival was 63%.
For the compound `CCc1ccc(CNC(=O)Cn2nc(C)n3c(cc4cc(C)ccc43)c2=O)cc1`, the survival was 83%.
Regarding `Cc1ccc(CCNC(=O)c2cc3c(s2)-c2c(C)cccc2OC3)cc1`, the survival is 93%.
For `COc1ccccc1N1CCN(c2cc(C)nc3nc(-c4ccc(Cl)cc4)nn23)CC1`, the survival is 38% (active).
In the case of `CCCCc1ccc(NC(=O)CSc2nc3ccccc3nc2N2CCCCC2)cc1`, the survival is 30% (active).
Turning to `O=C(NCCc1ccccc1)c1ccc2c(c1)N(Cc1ccc(F)cc1)C(=O)c1ccccc1S2`, the survival was 99%.
As for `CCOc1ccc(C2c3c(-c4cc(C)ccc4O)n[nH]c3C(=O)N2Cc2cccnc2)cc1OCC` (centres undefined), the survival is 72%.
As to `CCN(CC)C(=O)Cn1c(=O)n(-c2ccc(Cl)cc2)c(=O)c2c3c(sc21)CCCCC3`, the survival is 89%.
As to `CCCCOc1ccc(C2(C(=O)O)CCCC2)cc1`, the survival is 103%.
For `CC1CCN(c2oc(-c3cccs3)nc2S(=O)(=O)c2ccc(Cl)cc2)CC1` the value was 17% (active); for `Cc1ccnc(NS(=O)(=O)c2ccc(NC(=O)c3nc(SC(C)C)ncc3Cl)cc2)n1`, 58%; for `O=C(c1ccccc1)N1CCN(Cc2ccccc2)CC1`, 72%.
For the compound `Cc1ccc(Cn2c(CO)cnc2SCC(=O)NCc2ccccc2Cl)cc1`, the survival is 73%.
Turning to `Cc1ccc(-c2nnc3c4ccccc4c(-c4ccccc4)nn23)cc1`, the survival was 134%.
The value for `Cc1cccc(C)c1NC(=O)CCS(=O)(=O)c1cccc2nonc12` was 74%; that for `Cc1cc(Cl)ccc1NC(=O)CCn1nc(C)c2c(C)n(-c3ccccc3)nc2c1=O` was 72%; that for `Cc1nc2c(Cl)cc(Cl)cc2[nH]1` was 88%.
Consider `COc1ccc(Cn2ccc3nc(C)c(C(=O)N4CCN(c5cccc(OC)c5)CC4)cc3c2=O)cc1`, for which the survival is 81%.
In the case of `CCOc1ccc(Cn2c(=O)oc3ccccc32)cc1`, the survival is 117%.
For `Cc1ccc(N(Cc2cccs2)C(=O)C(C)Oc2ccc(Cl)c(C)c2)cc1` (centres undefined) the value was 58%; for `Cc1ccc(-n2c(SCC(=O)N3CCC(C)CC3)nc3c([nH]c4ccccc43)c2=O)cc1`, -5% (active); for `Cc1ccc(-n2nnnc2CNC(=O)c2ccc(F)cc2)cc1C`, 106%.
Consider `COc1cc(NS(=O)(=O)c2ccc3oc(=O)c4ncn(C)c4c3c2)cc(OC)c1`, for which the survival is 126%.
As for `COc1ccc(OC)c(Nc2nc3ccccc3nc2-n2nc(C)cc2C)c1`, the survival was 16% (active).
For `O=C(O)C1CSC(c2cccs2)N1` (centres undefined), the survival is 83%.
In the case of `CCOC(=O)c1c(NC(=O)c2cc(C(C)C)on2)sc(C(C)=O)c1C`, the survival is 123%.
With `Cc1ccc(CCNC(=O)c2nn(C)c3c2CSc2ccccc2-3)cc1`, the survival is 82%.
Turning to `COCCNC(=O)CCn1c(=O)[nH]c2cc(OC)c(OC)cc2c1=O`, the survival is 90%.
For `COc1ccc(NC(=O)c2oc3c(c2C)-c2nn(Cc4c(F)cccc4Cl)cc2CC3)c(OC)c1` the value was 72%; for `CCCCn1cnc2cc(NC(=O)c3cc(OC)c(OC)c(OC)c3)ccc21`, 66%; for `COc1cccc(CN(Cc2ccco2)c2cnc(S(C)(=O)=O)nc2C(=O)Nc2cccc(Cl)c2C)c1`, 47% (active).
For `COc1ccc(NC(=O)CSc2nnc(NC(=O)Nc3ccccc3)s2)c(OC)c1` the value was 47% (active); for `CCOc1ccc(-c2cccc(NS(=O)(=O)c3ccc(Cl)s3)c2)nn1`, 92%.
As to `Cc1ccccc1Cn1c(SCc2ccc(C(=O)NCCc3ccccc3)cc2)nc2ccncc21`, the survival was 82%.
The value for `CCSc1ncc(Cl)c(C(=O)N(Cc2ccc(C(C)(C)C)cc2)C2CCS(=O)(=O)C2)n1` (centres undefined) was 42% (active); that for `COc1ccc(CNC(=O)CN2C(=O)COc3ccccc32)c(OC)c1` was 89%.
For the compound `COc1ccc(CCC(=O)NCc2ccc3c(c2)CCN3C(=O)c2ccc(C)cc2)cc1`, the survival is 75%.
As to `CNCC(O)COc1ccccc1` (centres undefined), the survival is 94%.
For `COc1cc2c(cc1OC)C(COc1ccc(F)cc1)N(C(=O)c1ccc(S(=O)(=O)N3CCCC3)cc1)CC2` (centres undefined) the value was 81%; for `COc1cccc(C(=O)Nc2ccc3nc(SCC(=O)N4CCOCC4)sc3c2)c1`, 65%.
As for `Cc1ccc2nc(-c3cc(NC(=O)/C=C/c4ccccc4)ccc3Cl)oc2c1`, the survival was 68%.
In the case of `CCC(=O)Nc1ccccc1-c1nc2ccccc2n(CC(=O)Nc2ccc(C)c(C)c2)c1=O`, the survival was 47%.
The value for `CCOC(=O)c1cnc2c(C)cc(C)cc2c1Nc1ccc(OCc2ccccc2)cc1` was 17% (active).
Regarding `COC(=O)c1cc(C)nc2c1c(=O)nc(SCc1cccc(C)c1)n2C1CC1`, the survival is 78%.
